AHR act: AHR activators, primary screen, cell-based, luminescence, luciferase reporter, human; AHR-responsive luciferase reporter cells; activation, % at 5 µM; 320,000 compounds, 2.5% hits; Aryl hydrocarbon receptor (Homo sapiens), P35869; in the data active = activation above about 47%;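 also: 0% = vehicle wells and 100% = reference agonist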
HSF1 inh: HSF1 inhibitors in luciferase reporter cells, primary screen, cell-based, NIH3T3, luminescence | activity change, negative = inhibition, % at 7.5 µM (by protocol) | NIH3T3-HGL HSE-luciferase, MG132-induced, luminescence 8 h; hits give low values | 300,000 compounds, 0.77% hits | AID 2098, 2009;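 active = more than half of replicate wells show activity change below -50%, luminescence cut by over half; inconclusive = some wells, but at most half, below -50%; inactive = no replicate well below -50%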;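 also: luciferase reports HSF-1 transcriptional activity via heat shock element; 0% = median of DMSO wells and -100% = zero luminescence signal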
GAA850 FXN act: FXN promoter activators, primary screen, cell-based, luciferase luminescence, HEK293 lucGAA850 | HEK293 lucGAA850 FXN promoter luciferase reporter, 24 h; percent of 10 µM SAHA response | activation, % at 6 µM | 360,000 compounds, 0.56% hits | AID 540364, 2011;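 active = activation above the average of all compounds screened plus 3 SD, cutoff fixed separately per campaign, cut at about 7.5% in these data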;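 also: 0% = DMSO wells and 100% = 10 µM SAHA wells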
HSF1 activator: HSF-1 activators, primary screen, NIH3T3-HGL cells, MG132 stress, luminescence, single point; activation, % at 9 µM; AID 504408, 2011; 300,000 compounds, 1.7% hits; NIH3T3-HGL HSF-1 luciferase reporter, 8 h; 100% = twice DMSO control signal;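 active = mean replicate activation of at least 50% with a set share of replicates each reaching 50%; inconclusive = only one of those two conditions met; inactive = mean below 50% and too few replicates reaching it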;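 also: 0% = median of the neutral control wells and 100% = twice that signal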
NR0B1 inh: DAX1 (NR0B1) inhibitors, primary screen, cell-based, HEK293, Gal4-DAX1, luciferase luminescence; HEK293 Gal4-DAX1 luciferase reporter; inhibition, % at 6.75 µM; 340,000 compounds, 0.99% hits; AID 504766, 2011;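 active = inhibition above the mean over all tested compounds plus 3 SD, cut at about 4.2% in these data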;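 also: 0% = DAX1-transfected cells with DMSO and 100% = empty-vector control cells with DMSO; inhibition shows as a rise in luminescence from relieved DAX1 repression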
AHR act cf: AHR activators, confirmation, cell-based, luminescence, luciferase reporter, human. shares compounds with AHR act. human cells, AHR-responsive luciferase reporter. activation, % at 9 µM. 2,300 compounds, 87% hits. AID 2845, 2010; in the data active = activation above about 49%;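 also: HepG2 hepatoma cells carrying a DRE-driven firefly luciferase reporter; 0% = vehicle wells and 100% = reference agonist wells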
PXR act counter: human PXR activators, counter-screen for AHR activator project, cell-based, luciferase luminescence; 2,300 compounds, 88% hits; activation, % at 11.6 µM; cell-based PXR reporter; shares compounds with AHR act; in the data active = activation above about 11%;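 also: human hepatoma DPX-2 cells expressing full-length human PXR; 0% = DMSO and 100% = reference agonist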
Target sequence (O75469 whole entry, looked up): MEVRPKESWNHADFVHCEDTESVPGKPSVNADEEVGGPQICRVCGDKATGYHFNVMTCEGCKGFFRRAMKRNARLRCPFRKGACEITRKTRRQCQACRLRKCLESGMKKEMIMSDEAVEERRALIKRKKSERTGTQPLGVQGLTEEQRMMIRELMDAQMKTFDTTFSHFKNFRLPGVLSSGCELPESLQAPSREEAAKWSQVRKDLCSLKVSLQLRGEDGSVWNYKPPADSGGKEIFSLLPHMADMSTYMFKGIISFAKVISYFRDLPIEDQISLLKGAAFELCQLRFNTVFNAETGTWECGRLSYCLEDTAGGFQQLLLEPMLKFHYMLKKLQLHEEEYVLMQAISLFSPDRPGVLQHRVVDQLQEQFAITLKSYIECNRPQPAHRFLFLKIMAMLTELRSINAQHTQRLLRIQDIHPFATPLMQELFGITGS
Starred values were filed as active, the others as inactive; ? = inconclusive; . = not tested or not shown. This is a sample that favours compounds with a hit; in the whole collection about 5.4% have one here.

SMILES | AHR act | HSF1 inh | GAA850 FXN act | HSF1 activator | NR0B1 inh | AHR act cf | PXR act counter
Cc1nc2c(=O)[nH]c(=S)n(C)c2nc1C | 81* | 13 | 0 | -5 | 0 | 56* | 4
Cc1ccc(NC(=O)COC(=O)Cc2c[nH]c3ccccc23)cc1 | . | . | 1 | . | 2 | . | .
O=C1c2cccnc2C(Nc2ccccc2Br)N1Cc1ccco1 (stereo unspecified) | 6 | -9 | 0 | -4 | 1 | . | .
CCn1cc(Br)c(C(=O)Nc2ccc(F)cc2F)n1 | 99* | 5 | 1 | 9 | 1 | 130* | 13*
Cn1ncc(Cl)c1C(=O)Nc1ccc2c(c1)OCO2 | 123* | -5 | 2 | -6 | 1 | 117* | 13*
CC(C)/C=N/NC(=O)c1ccc(Cl)cc1 | 19 | 3 | 2 | 22 | 0 | . | .
COc1ccc(-c2nc3n(c2C)Cc2ccccc2-3)cc1 | 80* | 11 | 3 | 23 | 4 | 149* | 17*
Cc1nc(NC(=O)c2ccco2)sc1C(=O)Nc1ccc(Br)cc1 | 108* | -3 | -1 | 3 | 0 | 145* | 79*
CC(CC(F)(F)F)N1CCC(n2nccc2NC(=O)CCCc2ccccc2)CC1 (stereo unspecified) | 4 | 2 | 2 | 8 | 1 | . | .
[O-]/[N+](=C\c1ccncc1)c1ccc(Br)cc1 | 123* | 78 | 7 | 117* | 1 | 130* | 16*
COc1cc(-c2cnc3c(NC=O)cc(-c4cccc(C(=O)NCCN(C)C)c4)cn23)cc(OC)c1OC | . | . | 3 | . | . | . | .
Cc1cc(C)c(C#N)c(Nc2ccc3c(c2)OCCO3)n1 | 86* | 3 | 2 | 1 | 2 | 103* | 22*
CC1CC(NC(=O)c2cnc3n(c2=O)CCS3)CC(C)(C)C1 (stereo unspecified) | 1 | 4 | -1 | -9 | -1 | . | .
CCn1ncc(Br)c1C(=O)Nc1ccccc1C(F)(F)F | 88* | -4 | 0 | 19 | 0 | 92* | 23*
Cc1nccc(-c2ccc(-n3cnc4ccccc43)cc2)n1 | 83* | -14 | -2 | -10 | 0 | 63* | .
N#Cc1cccc(NC(=O)CNc2cccc(S(=O)(=O)N3CCCCC3)c2)c1 | 4 | 6 | -2 | -9 | -1 | . | .
Cc1cccc2c(=O)c(C(=O)NCCc3ccccc3)c[nH]c12 | 20 | 8 | 2 | -8 | -1 | . | .
Cc1ccc(C(=O)CCC(=O)Nc2cc(C)ccn2)cc1 | 4 | . | 0 | . | 1 | . | .
C/C(=N\NC(=O)c1ccc(C(=O)N/N=C(\C)c2ccco2)o1)c1ccco1 | 108* | -11 | 1 | 7 | 2 | 18 | 4
CC(=O)c1c[nH]c(C(=O)NCc2cccc(C(F)(F)F)c2)c1 | 3 | 5 | 0 | 16 | 0 | . | .
COc1ccc(NC(=O)c2ccc(F)c(F)c2)c2ccccc12 | 3 | 3 | 0 | 13 | 0 | . | .
CCCCNc1cnn(-c2ccccc2)c(=O)c1Cl | 0 | -1 | 3 | 31 | 3 | . | .
O=C(Nc1ccc2c(c1)OCO2)c1c(Cl)nc2sccn12 | 114* | 18 | 6 | 33 | 3 | 154* | 53*
O=C(CN(C(=O)c1csnn1)c1cccc(Cl)c1)NCCc1ccccc1 | 2 | -4 | -1 | -2 | 0 | . | .
COc1ccc(-c2cc3cc(OC)c(OC)cc3c(C)n2)cc1C | 96* | 2 | 5 | 2 | 0 | 58* | 29*
SMILES | AHR act | HSF1 inh | GAA850 FXN act | HSF1 activator | NR0B1 inh | AHR act cf | PXR act counter
CCc1ccccc1NC(=O)C1=CC(c2cccs2)=NS(=O)(=O)N1C | 6 | -2 | -2 | 15 | 0 | . | .
COc1ccccc1NC(=O)c1c(N=Cc2cccc([N+](=O)[O-])c2)cnn1C | 16 | -4 | 0 | 5 | . | . | .
CC(C)n1cnc2cc(NCc3nc4ccccc4n3C)ccc21 | 91* | 10 | 5 | 6 | 1 | 86* | 128*
O=C(Nc1ccc2c(c1)OCO2)c1ccc(Br)c(S(=O)(=O)N2CCCC2)c1 | 87* | 5 | 1 | 3 | -3 | 47 | 154*
Cn1c(C(=O)OC(C(=O)NC2CCCCC2)c2ccncc2)cc2sccc21 (stereo unspecified) | 0 | -1 | -3 | 14 | -1 | . | .
COC(=O)C1CCN(S(=O)(=O)c2c(C)n(C)c(=O)n(C)c2=O)CC1 | 0 | -4 | 0 | -6 | 1 | . | .
COc1cccc(Nc2nc(C)cc(C)c2C#N)c1 | 79* | . | -1 | . | 1 | 63* | 31*
Cn1cnc([N+](=O)[O-])c1Oc1cccc2ccccc12 | 82* | -3 | -2 | 7 | 0 | 82* | 21*
O=C(CSc1nc(-c2ccccc2Cl)ns1)Nc1ccc2c(c1)OCO2 | 87* | 4 | 3 | 6 | 0 | 72* | 17*
Cc1ccccc1OCC(=O)N/N=C/c1ccccn1 | 81* | -1 | 0 | 15 | 1 | 29 | 9
COc1ccc(CC(=O)Nc2cccc(SC)c2)cc1 | 2 | 5 | 2 | -6 | -1 | . | .
COc1cccc(NC(=O)C2(S(=O)(=O)c3ccc(Cl)cc3)CC2)c1 | 2 | 5 | 2 | 7 | 1 | . | .
CCOC(=O)C1CCN(C(=O)COc2ccc3c(C)cc(=O)oc3c2)CC1 | 0 | 0 | 1 | 9 | 1 | . | .
C=C(C)CNC(=S)NN=C1c2ccccc2-c2ccccc21 | 92* | 14 | 4 | 37 | 1 | 87* | 55*
O=C(N/N=C/c1c[nH]c2ccccc12)c1cccs1 | 44 | 52 | 2 | 34 | . | . | .
O=C(Nc1ccon1)c1cnc2sccn2c1=O | 139* | -4 | 3 | 9 | 0 | 107* | .
Cn1c(CNc2ccc(Cl)cc2)nnc1SCc1ccccc1 | 101* | 11 | 2 | 19 | -1 | 44 | 141*
COc1ccc(-c2nc(C(N)=O)c3[nH]c(=O)n(-c4cccc(C)c4)c3n2)c(OC)c1 | 98* | 0 | 3 | -1 | 0 | 67* | 20*
CCNc1ccc(C(=O)OCC(=O)Nc2cc(C)on2)cc1[N+](=O)[O-] | 0 | . | 0 | . | 0 | . | .
Nc1ccccc1Nc1nc2ccccc2[nH]1 | 95* | 14 | -1 | 10 | 1 | 2 | 9
COc1ccc(-c2csc(NC3CCCCC3)n2)c(OC)c1 | 1 | -19 | -1 | -21 | 0 | . | .
O=C(C=Cc1ccccc1)c1c[nH]c2ccccc2c1=O | . | . | -5 | . | -5 | . | .
COc1cc(CO)c(OC)c([N+](=O)[O-])c1 | 0 | 1 | 0 | 4 | 2 | . | .

Source: PubChem BioAssay
